The text below walks through data of PubChem BioAssay.

One experiment concerns the target Albumin (Bos taurus) (UniProt P02769). The experiment in a line: compounds binding labelled BSA control protein – biochemical, small-molecule microarray, Alexa647 label, 635/667 nm fluorescence, artefact control for SMM control protein annotation, profiling panel (AID 1118).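 Also: score merges 667 nm emission intensity and signal-to-noise per printed compound spot.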 The note with it: BSA-A647 binding, fluorescence 635 nm, higher = more signal.
Experiment [1] is described as follows: probe aXIP binding to arrayed compounds – biochemical, NeuroSMM set, 635/667 nm fluorescence, primary screen (AID 1119).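 Also: probe is the protein aXip251-270 applied at 1 µg/mL to compound-printed slides; binding of probe to printed compounds measured as 667 nm fluorescence plus signal to noise.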 The note with it: small-molecule microarray, higher = more signal, called active from +8 up or from −8 down.
A short description of experiment [2]: probe aNOTCH3 binding on compound microarray – biochemical, small-molecule microarray, 635/667 nm fluorescence, primary screen (AID 1120).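 Also: probe is a biotin-tagged antibody raised against NOTCH3 rather than NOTCH3 protein; score merges spot fluorescence near 667 nm with spot signal to noise.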 The note with it: higher = more signal.
Experiment [3] can be described thus: probe aNOTCH2 binding on compound microarray – biochemical, small-molecule microarray, 635/667 nm fluorescence, primary screen (AID 1121).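 Also: score merges feature fluorescence read at 667 nm with its signal to noise.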 The conditions noted are these: higher = more signal.
The target of experiment [4] is Carbonic anhydrase 2 (Homo sapiens) (UniProt P00918). The experiment in a line: compounds binding carbonic anhydrase 2 – biochemical, small-molecule microarray, Alexa647-labelled CAII, profiling panel (AID 1122). The note with it: CAII-A647 binding fluorescence, higher = more signal.
Experiment [5] in a line: COS7 lysate on small-molecule microarray, probe aHis, 635 nm (AID 1123).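 Also: z-score combines 667nm fluorescence intensity with signal-to-noise per printed compound spot.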 The conditions noted are these: COS7 cell lysate, fluorescence, higher = more signal.
Experiment [6] can be described thus: probe aLAP1 signal on lysate-treated microarray – cell lysate, small-molecule microarray, COS7 lysate, primary screen (AID 1124).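 Also: lysate comes from COS7 cells expressing LAP1 and is applied at 0.3 µg/mL; score merges spot fluorescence near 667 nm with signal-to-noise over triplicate slides.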 The note with it: probe aLAP1, fluorescence, higher = more signal.
The next experiment deals with Sam68 (KHDRBS1). Description: compounds binding KHDRBS1 protein – biochemical, small-molecule microarray, 635 nm fluorescence, primary screen (AID 1125).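 Also: score merges 667 nm channel intensity with signal to noise over triplicate slides.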 The conditions noted are these: higher = more signal.
Experiment [7] has as its system Chordin-like protein 2 (CHRDL2). The experiment in a line: compounds binding chordin-like 2 – biochemical, small-molecule microarray, 635 nm fluorescence, primary screen (AID 1126).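 Also: printed compound slides probed with Chrdl2 protein at 4 µg/mL for 1 h at 4 C; score merges 667 nm emission intensity with signal to noise over three replicate slides.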 The note with it: fluorescence 635 nm, higher = more signal.
Experiment [8] addresses Concanavalin-A (Canavalia ensiformis) (UniProt P02866). Description: compounds binding concanavalin A lectin – biochemical, small-molecule microarray, Alexa647 label, 635 nm, artefact control for SMM control protein annotation, primary screen (AID 1127).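 Also: z combines 667 nm emission intensity with signal-to-noise across three replicate slides.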 The conditions noted are these: ConA-A647 binding fluorescence, higher = more signal.

Activity calls are given as the source filed them.

Chain of Albumin (Bos taurus) (P02769 whole entry, looked up): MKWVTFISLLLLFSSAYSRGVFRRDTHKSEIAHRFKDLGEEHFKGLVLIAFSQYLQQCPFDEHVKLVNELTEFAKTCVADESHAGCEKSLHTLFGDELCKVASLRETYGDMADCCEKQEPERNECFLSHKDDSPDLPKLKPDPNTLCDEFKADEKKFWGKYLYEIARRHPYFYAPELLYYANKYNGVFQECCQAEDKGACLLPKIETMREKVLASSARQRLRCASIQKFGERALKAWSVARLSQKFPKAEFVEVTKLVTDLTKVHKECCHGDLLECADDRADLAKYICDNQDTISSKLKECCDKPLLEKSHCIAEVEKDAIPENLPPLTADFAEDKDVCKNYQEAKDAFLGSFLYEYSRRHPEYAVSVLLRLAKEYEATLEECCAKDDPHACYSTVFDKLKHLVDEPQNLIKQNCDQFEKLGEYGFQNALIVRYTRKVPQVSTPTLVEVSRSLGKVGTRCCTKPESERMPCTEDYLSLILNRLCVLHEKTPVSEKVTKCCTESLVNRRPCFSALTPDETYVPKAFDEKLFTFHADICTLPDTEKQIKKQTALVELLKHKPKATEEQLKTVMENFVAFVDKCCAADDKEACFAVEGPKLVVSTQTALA
Chain of Concanavalin-A (Canavalia ensiformis) (P02866 whole entry, looked up): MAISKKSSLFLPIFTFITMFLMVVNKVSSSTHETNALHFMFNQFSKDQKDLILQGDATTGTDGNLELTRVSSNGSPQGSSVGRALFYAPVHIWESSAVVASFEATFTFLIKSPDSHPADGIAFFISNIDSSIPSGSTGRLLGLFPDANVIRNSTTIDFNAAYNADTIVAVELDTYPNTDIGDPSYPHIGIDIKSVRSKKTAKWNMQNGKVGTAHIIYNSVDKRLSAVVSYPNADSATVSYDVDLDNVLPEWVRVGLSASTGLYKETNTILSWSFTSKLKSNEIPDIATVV

In the case of `O=C1O[C@@H](c2ccccc2)[C@@H](c2ccccc2)N2[C@@H](c3ccccc3OCCO)[C@]3(C(=O)Nc4ccc(C#CC5=CCCCC5)cc43)[C@@H](C(=O)Nc3nc4ccccc4s3)[C@H]12`, the composite z-score was 0.778 with Albumin (Bos taurus); 0.0715 in experiment [2]; -0.0583 in experiment [3]; 0.272 in [4]; 1.39 in experiment [5]; 0.399 in experiment [6]. Moreover, the composite z-score is 1.3 in the experiment on Sam68 (KHDRBS1), 0.309 in experiment [7] and 1.06 in experiment [8]. Further, in experiment [1], the composite Z-score was 0.243 (inactive).

For the molecule `C=CCNC(=O)[C@@H]1[C@H]2C(=O)O[C@H](c3ccccc3)[C@H](c3ccccc3)N2[C@H](c2ccc(OCCO)cc2)[C@@]12C(=O)Nc1ccc(C#CCCO)cc12`, the composite z-score turned out to be 0.495 in the experiment with Albumin (Bos taurus); 0.999 in experiment [2]; 0.403 in experiment [3]; 0.659 in experiment [4]; 2.62 in [5]; 0.906 in [6]. Moreover, the composite z-score in the experiment with Sam68 (KHDRBS1) came out at 1.29; in experiment [7], 1.15; in experiment [8], 1.15. The composite Z-score in experiment [1] was 0.858 (inactive).

With `COCCOC(=O)N1C(=O)[C@@]2(c3cc(C#CCCO)ccc31)[C@H](C(=O)Nc1nc3ccccc3s1)[C@H]1C(=O)O[C@H](c3ccccc3)[C@H](c3ccccc3)N1[C@@H]2c1ccc(OCCO)cc1`, the composite z-score in the experiment with Albumin (Bos taurus) was 0.72; in experiment [2], 0.286; in [3], -0.0028; in [4] it was 0.295; in [5], 0.793; in [6], 0.225. The composite z-score in the experiment with Sam68 (KHDRBS1) amounted to 1.28; in [7] it was 0.387; in experiment [8] it was 1.07. Moreover, the composite Z-score in experiment [1] was -1.03 (inactive).

In the case of `CCc1oc(CC[C@@H](CO)NC(=O)NCCn2cc(C3(O)CCCCC3)nn2)c(C(=O)OC)c1C(=O)OC`, the composite z-score was -0.272 in the experiment with Albumin (Bos taurus); 0.232 in experiment [2]; -0.0813 in experiment [3]; -0.0227 in experiment [4]; 0.376 in experiment [5]; 0.731 in experiment [6]. Further, the composite z-score with Sam68 (KHDRBS1) turned out to be 1.18; in [7] it was 0.915; in [8] it was 1.11. For the same molecule, the composite Z-score in experiment [1] is -0.0435 (inactive).

Turning to `C=CC[C@]12N=C(c3ccc(OCCCO)cc3)O[C@H]1c1ccccc1N(Cc1ccccc1)C2=O`, the composite z-score is -0.0059 with Albumin (Bos taurus); 0.0225 in experiment [2]; -0.078 in experiment [3]; 0.669 in experiment [4]; 2.12 in [5]; 0.38 in [6]. Also, the composite z-score was 0.98 in the experiment with Sam68 (KHDRBS1), 0.317 in [7] and 0.385 in experiment [8]. Besides, the composite Z-score in [1] was 1.2 (inactive).

`O=C1NC(=O)C2C1C=CC(C(O)c1ccccc1)N2Nc1ccc(Cl)cc1Cl` (stereo not given): the composite z-score in the experiment with Albumin (Bos taurus) is 0.885; in experiment [2], 0.405; in experiment [3] it was -0.0974; in [4], 0.574; in experiment [5], 3.18; in [6], 1.23. Also, the results for the composite z-score (in the experiment with Sam68 (KHDRBS1); in [7]; in [8]) were 1.33, -0.238 and 1.1, respectively. In addition, the composite Z-score in experiment [1] is -0.199 (inactive).

For the molecule `C=CCC(OC(C)=O)[C@@H]1[C@@H](N(Cc2ccc(-c3ccccc3)cc2)C(=O)Cc2ccc(F)cc2)c2cc(OCCCO)ccc2N1C(=O)c1ccc(-c2ccccc2)cc1` (stereo not given in full), the composite z-score in the experiment with Albumin (Bos taurus) was 0.127; in experiment [2] it was 0.0905; in experiment [3], -0.141; in experiment [4], -0.249; in experiment [5], -0.338; in [6], 0.0362. Further, the composite z-score with Sam68 (KHDRBS1) is 0.0072; in experiment [7], 0.528; in experiment [8] it was -0.136. The composite Z-score in experiment [1] is -0.405 (inactive).

`COC(=O)c1c(CC[C@@H](CO)NC(=O)N[C@@H](C)Cn2cc(C3(O)CCCCC3)nn2)oc(C(C)=O)c1C(=O)OC`: the composite z-score was 0.0745 with Albumin (Bos taurus); 0.0596 in experiment [2]; -0.0466 in [3]; 0.421 in experiment [4]; 0.377 in experiment [5]; -0.0869 in experiment [6]. Besides, the composite z-score stood at 1.29 with Sam68 (KHDRBS1), 1.02 in experiment [7] and 1.02 in experiment [8]. In experiment [1], the composite Z-score is 0.502 (inactive).

For the molecule `C=CCOC(=O)[C@@H]1[C@H]2C(=O)O[C@H](c3ccccc3)[C@H](c3ccccc3)N2[C@H](c2ccc(OCCOC(=O)[C@@H]3C[C@@H]4C(=O)N[C@@H](Cc5ccccc5)C(=O)N4[C@@H]3c3ccc(O)cc3)cc2)[C@@]12C(=O)Nc1ccc(I)cc12`, the composite z-score with Albumin (Bos taurus) is -0.47; in [2] it was 0.251; in [3], -0.0984; in experiment [4], 0.299; in experiment [5], 1.28; in experiment [6], 0.0186. In addition, the values for the composite z-score (in the experiment with Sam68 (KHDRBS1); in experiment [7]; in experiment [8]) were 1, 0.918 and 1.18, respectively. Also, in [1], the composite Z-score was 0.364 (inactive).

As to `CC(C)(C)OC(=O)CC[C@@]1(C(=O)NCC(O)CO)N=C(c2ccc(OCCCO)cc2)O[C@@H]1c1ccccc1N=[N+]=[N-]` (stereo not given in full), the composite z-score came out at 0.866 in the experiment with Albumin (Bos taurus); 0.183 in experiment [2]; 0.0083 in experiment [3]; 0.741 in experiment [4]; 3.53 in experiment [5]; 0.537 in experiment [6]. In addition, the composite z-score with Sam68 (KHDRBS1) was 1.16; in experiment [7] it was -0.121; in experiment [8] it was 1.2. The composite Z-score in [1] was 0.559 (inactive).

As for `CN1C(=O)C2C=CC(C(O)c3cc(C(F)(F)F)cc(C(F)(F)F)c3)N(N3CCCCC3)C2C1=O` (stereo not given), the composite z-score with Albumin (Bos taurus) is 0.712; in experiment [2], 0.0488; in [3], -0.0467; in experiment [4], 0.551; in [5], 1.79; in experiment [6], -0.33. Further, the composite z-score with Sam68 (KHDRBS1) was 1.08; in [7], -0.672; in experiment [8] it was 0.768. The composite Z-score in [1] is 2.11 (inactive).

As to `COC(=O)[C@@]1(Cc2ccc(OC)cc2)[C@H]2c3cc(C(=O)N(C)C)n(CCN4CNCC4=O)c3C[C@H]2CN1C(=O)c1ccccc1`, the composite z-score in the experiment with Albumin (Bos taurus) was found to be 0.854; in [2] it was 0.0539; in experiment [3], 0.0228; in experiment [4], 0.879; in [5], 0.287; in experiment [6] it was 0.898. Moreover, the composite z-score is -0.668 in the experiment on Sam68 (KHDRBS1), -0.386 in experiment [7] and -0.61 in [8]. The composite Z-score in experiment [1] is -0.704 (inactive).

As for `CCOC1=C2C(CN(S(=O)(=O)c3ccc(C)cc3)C2c2ccc(C)cc2)C2C(=O)N(c3ccccc3)C(=O)C2C1` (stereo not given), the composite z-score was 0.453 with Albumin (Bos taurus); 0.24 in experiment [2]; -0.0665 in [3]; 0.676 in experiment [4]; 1.58 in experiment [5]; 0.377 in experiment [6]. For the same molecule, the figures for the composite z-score (in the experiment on Sam68 (KHDRBS1); in experiment [7]; in experiment [8]) were 0.814, 0.479 and 0.654, respectively. The composite Z-score in experiment [1] was 0.0045 (inactive).

With `COC(=O)[C@@]1(Cc2ccccc2)[C@H]2c3cc(C(=O)N4CCCC4)n(CC4CC4)c3C[C@H]2CN1C(=O)c1ccccc1`, the composite z-score with Albumin (Bos taurus) stood at 0.946; in experiment [2], 1.13; in experiment [3], 0.389; in [4] it was 0.641; in experiment [5], 2.89; in [6], 0.114. The composite z-score in the experiment with Sam68 (KHDRBS1) was 1.3; in experiment [7] it was -0.311; in experiment [8] it was 0.818. Moreover, the composite Z-score in experiment [1] was 1.02 (inactive).

Consider `CN(C)CCCNC(=O)[C@@]1(c2ccc([N+](=O)[O-])cc2)CC(=O)N(C2CCCCC2)[C@@H]1c1ccc(CO)cc1`, for which the composite z-score is 0.611 in the experiment with Albumin (Bos taurus); -0.0795 in experiment [2]; -0.146 in experiment [3]; 0.395 in [4]; 1.68 in [5]; -0.0291 in experiment [6]. Further, the composite z-score in the experiment with Sam68 (KHDRBS1) was 0.819; in experiment [7], -0.357; in experiment [8], 0.282. For the same molecule, the composite Z-score in experiment [1] is -0.14 (inactive).

In the case of `COc1ccc([C@H]2OC[C@@H]3CC4(CC=CC4)C(=O)N32)cc1`, the composite z-score with Albumin (Bos taurus) is -0.505; in experiment [2] it was 0.146; in experiment [3], -0.0662; in [4], 0.278; in experiment [5] it was 0.383; in experiment [6] it was -0.129. Moreover, the composite z-score was 0.964 with Sam68 (KHDRBS1), 1.54 in [7] and -0.572 in experiment [8]. For the same molecule, in [1], the composite Z-score is 0.544 (inactive).
